Compounds with a hit are over-represented: about 4% of the library has one in this group of screens.
TWEAK Fn14 block = TWEAK-Fn14 signaling inhibition; TWEAK-stimulated Fn14 reporter cells, luciferase luminescence, 8 h; 360,000 compounds, 2% hits; inhibition, % at 10 µM; in the data active = inhibition above about 50%
TROY NFkB inh = blocks TROY-dependent signaling in reporter cells; Q293 LMP1-TROYcd NF-kB luciferase reporter, 4 h; inhibition, % at 10 µM; 360,000 compounds, 0.98% hits;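 active = compounds whose plate-normalised and pattern-corrected inhibition of the luciferase reporter signal at the single screening dose is 50% or more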
Peg3 prom inh = inhibitors of Peg3 promoter; HeLa PEG-Prom luciferase reporter, luminescence, overnight; inhibition, % at 20 µM; 360,000 compounds, 1.7% hits; AID 588405;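 active = inhibition of at least 50% at 20 µM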
HIF-2a block = blocks HIF-2a reporter activity; 786-0 RCC cells HIF-2a reporter, luciferase luminescence, overnight; AID 624352; inhibition, % at 18.8 µM; 360,000 compounds, 0.72% hits;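 active = inhibition of the luminescence signal of 40% or more relative to plate controls, in a single-dose primary screen at 18.75 µM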
CF NFkB block = cystic fibrosis NF-kB activation inhibition | inhibition, % at 5 µM | 360,000 compounds, 0.86% hits | KKLEB NF-kB-GFP reporter, PAF-induced, GFP fluorescence overnight;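 active = at least 50% inhibition at 5 µM, scaled per plate between neutral and stimulator controls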;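 also: PAF is a Pseudomonas aeruginosa culture filtrate used as stimulus; plate controls were PAF-stimulated DMSO wells for no effect and unstimulated DMSO wells for full effect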
KKLEB cytotox = reduces viability of KKLEB cystic fibrosis airway cells | activity change (cytotoxicity), % at 5 µM | KKLEB CF airway cells viability, ATPlite luminescence, overnight; active compounds read low; cells stimulated with P. aeruginosa culture filtrate | 360,000 compounds, 0.36% hits;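 active = corrected activity change at or below -50% at 5 µM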
Starred values were filed as active, the others as inactive; nt = no result shown.

SMILES	TWEAK Fn14 block	TROY NFkB inh	Peg3 prom inh	HIF-2a block	CF NFkB block	KKLEB cytotox
Nc1ncnc2c1ncn2[C@@H]1O[C@H](CNC(=O)[C@@H](N)Cc2ccc(C(=O)c3ccccc3)cc2)[C@@H](O)[C@H]1O	-12	8	-8	17	0	-14
COc1ccccc1N1C(=NC(=O)COc2ccccc2)SC2CS(=O)(=O)CC21 (centres undefined)	-1	-15	-10	4	7	-1
COc1ccc(S(=O)(=O)N2CCN(Cc3cc(OC)c(OC)c(OC)c3)CC2)cc1	-11	0	16	17	-2	4
CCCC(=O)NC(c1ccco1)c1cc(Cl)c2cccnc2c1O (centres undefined)	16	17	69*	20	-25	4
Cc1cc(C)cc(OCC(O)CN2CCC(CN3C(=O)c4cccc5cccc(c45)C3=O)CC2)c1 (centres undefined)	-14	24	75*	8	-12	-9
CCN(CC)CC(C)CNC(=O)CC(C(=O)N1CCc2ccccc21)n1ccnc1 (centres undefined)	56*	12	17	-14	-8	14
Clc1ccc2nc(-c3ccccc3)cn2c1	61*	9	-113	-47	-18	-12
O=C(CCN1CCOCC1)NCC1COc2ccccc2O1 (centres undefined)	-3	2	8	9	-3	-7
CCOC(=O)C1CCN(CC(=O)c2c(C)n(C)c3ccc(OC)cc23)CC1	-13	-11	3	14	4	-1
CN(Cc1c(C(=O)N/N=C/c2c(F)cccc2Cl)nnn1-c1nonc1N)C1CCCCC1	-9	1	8	5	11	-3
c1ccc(-c2ncc3c(ccc4ccccc43)n2)cc1	84*	51*	-81	-35	-15	-54*
COc1ccccc1NC1=C(N2CCCCC2)C(=O)c2ccccc2C1=O	67*	58*	64*	-18	0	-6
N#C/C(=N\Nc1ccc(Cl)cc1)C(N)=S	60*	64*	-31	-161	61*	-39
CCN(CC)c1ccc(/C=C(/C#N)c2nc3ccccc3[nH]2)c(OC(C)C)c1	76*	69*	-68	-144	-42	-11
CCN(CC)CCNC(=O)c1ccc(Cl)c(S(=O)(=O)N2CCCCCC2)c1	-5	3	1	9	-20	4
CCc1cccc(NS(=O)(=O)c2c(C)[nH]c(=O)[nH]c2=O)c1	8	-8	-10	10	-9	-5
CCC(CC)C(C(=O)NCc1ccccc1)N1CCN(CCN2CCOCC2)CC1 (centres undefined)	nt	nt	nt	2	nt	nt
COc1ccc2c(CC(=O)Nc3ccc(OC)c(S(=O)(=O)N4CCOCC4)c3)coc2c1	-6	17	-24	-31	-1	4
O=C(Nc1nccs1)c1ccc(Br)c(S(=O)(=O)N2CCCC2)c1	97*	4	-27	-56	22	-6
c1ccc(CNc2nc(NCC3CC3)nc3cc(-c4ccccc4)sc23)cc1	-25	-74	83*	-78	-11	-3
Cc1ccc(C(=O)OC(C)C(=O)c2cc(C)c(C)cc2C)o1 (centres undefined)	-14	-26	-30	-42	-29	13
N=c1n(CC(=O)O)c2ccccc2n1Cc1ccccc1Cl	-3	5	16	6	-6	3
CC(C)(C)OC(=O)C[C@H]1C/C=C\C[C@@H](CC(=O)NCCO)C(=O)NC[C@@H](c2ccccc2)OC1=O	-10	3	-17	9	2	-10
COC(=O)[C@]1(C)N[C@H](CN(C)S(=O)(=O)c2ccc(C(F)(F)F)cc2)[C@@H]2C(=O)N(C)C(=O)[C@@H]21	-11	-25	-3	7	-38	6
CCCCC(=O)N(Cc1ccc(F)cc1)C1CCS(=O)(=O)C1 (centres undefined)	8	2	8	12	0	5
SMILES	TWEAK Fn14 block	TROY NFkB inh	Peg3 prom inh	HIF-2a block	CF NFkB block	KKLEB cytotox
CC(C)c1nnc(NC(=O)C2CCN(C(=O)Nc3ccccc3)CC2)s1	0	-16	-8	33	-4	2
CC(Cl)C(=O)NC(=O)NC12CC3CC(CC(C3)C1)C2 (centres undefined)	4	0	29	4	-36	2
CCN(CC)c1ccc(/C=N/NC(=O)CNC(=O)C2COc3ccccc3O2)c(O)c1 (centres undefined)	-5	-8	50*	-3	12	-30
CCOC(=O)c1c(NC(=O)CSc2nnc(-c3ccccc3)o2)sc(C(C)=O)c1C	-6	32	-29	-18	2	-13
CCCSc1cc(NCCOC(C)=O)c([N+](=O)[O-])c2nonc12	5	1	14	24	-15	-10
Cc1ccc(C)c(S(=O)(=O)N2CCN(C(=O)CSC(=S)N3CCCC3)CC2)c1	-26	8	-2	10	-23	9
CC[C@H](C)[C@@H]1OC(=O)[C@@H](C)[C@@H](CC)NC(=O)[C@H](C)N(C)C(=O)C(C)(C)C(=O)C(C)NC(=O)[C@H](Cc2ccccc2)N(C)C(=O)[C@H](C(C)C)N(C)C(=O)CNC(=O)[C@H](CC(C)C)N(C)C(=O)CNC1=O (some centres undefined)	-23	44	87*	11	91*	-97*
O=C(O)COc1ccc2occ(C(=O)c3ccccc3)c2c1	-6	-1	7	7	6	0
COc1ccc(-c2cn[nH]c2-c2ccc(OCC(=O)NN)cc2O)cc1	54*	42	8	18	29	-8
Nc1ncnc2c1C1(CCCCC1)Cc1ccccc1-2	59*	59*	-10	-26	27	12
O=C(Nc1nc2cc(Cl)ccc2s1)C1CCCN(S(=O)(=O)c2cccc3cccnc23)C1 (centres undefined)	84*	46	60*	9	39	-19
CCOc1cccc(/C=C(/C#N)c2nc3ccccc3[nH]2)c1OCC(=O)O	61*	58*	3	-28	6	-10
Cc1cccc(OCC(=O)Nc2cc(S(=O)(=O)N3CCCCC3)ccc2N2CCN(C)CC2)c1	15	85*	19	11	-3	2
Cc1csc(-c2cc(C(=O)NCc3cc(C(F)(F)F)cc(C(F)(F)F)c3)n[nH]2)c1	-80	52*	15	-6	0	-5
O=C1N(c2ccccc2C(F)(F)F)O[C@@]1(c1ccccc1)C1CCCC1	14	-1	70*	22	29	-2
COc1ccc(S(=O)(=O)N2CCC[C@H]2C(=O)N2CCC[C@H]2C(=O)N[C@@H](C)c2ccccc2)cc1C	10	-5	nt	-3	nt	nt
CCN(CC)CCNc1ncnc2c1sc1nc(N3CCOCC3)c3c(c12)CC(C)(C)SC3	-84	8	104*	34	38	-41
